DT40 TDP1 no CPT – qHTS for Inhibitors of human tyrosyl-DNA phosphodiesterase 1 (TDP1): qHTS in cells in absence of CPT; DT40 Tdp1-/- hTDP1 cells, no CPT, ATP luminescence, 48 h; Potency, µM (highest dose often 46.2 µM), hits mostly inhibitors; 15% of 420,000 active; AID 686978, 2013; also: nearly all actives have a fitted effect of over 55% in size
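Readout: luminescence from CellTiter-Glo after 30 min in the dark at RT. Cells: DT40 Tdp1-/- with stable hTDP1, 400/well. Exposure: compounds alone, ≥48 hr, 37 °C.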
HepG2 viability – qHTS for Inhibitors of TGF-b: Cytotox Counterscreen | AID 588856, 2011 | Potency, µM (series often up to 46.1 µM), most hits filed as cytotoxic | HepG2 CAGA-GFP viability, ATP luminescence, 18 h | 0.76% of 410,000 active
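CellTiter-Glo luminescence gave cytotoxicity after 18 hours at 37 degrees C. The cells were HepG2 CAGA-GFP in 1% FBS DMEM, stimulated with 500 pg/mL TGF-beta after compound addition. %Activity was normalised to no-cell wells (complete cell-killing) and DMSO (no toxicity), and curves were fitted and classified.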
TDP1 cell CPT – qHTS for Inhibitors of human tyrosyl-DNA phosphodiesterase 1 (TDP1): qHTS in cells in presence of CPT; chicken DT40 Tdp1-/-;hTDP1 cells + 20 nM CPT, ATP luminescence, 48 h; Potency, µM (highest dose often 46.2 µM), most hits filed as inhibitors; AID 686979, 2013; 12% of 420,000 active; also: nearly all actives have a fitted effect of over 55% in size
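Cell growth measured by CellTiter-Glo luminescence after a minimum 48 h, 37 C compound exposure with 20 nM CPT in Tdp1-knockout DT40 cells stably expressing hTDP1, seeded 400/well; qHTS titration format.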
HT1080 IDH1KD tx – qHTS for induction of synthetic lethality in tumor cells producing 2HG: qHTS for the HT-1080-IDH1KD cell line; 2% of 360,000 active; Potency, µM (highest dose often 46.1 µM), actives largely listed as cytotoxic; HT-1080 IDH1 knockdown viability, ATP luminescence, 48 h
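HT-1080-IDH1KD cells (IDH1 knocked down), 750/well in RPMI with 5% FBS, treated with compound 48 h at 37 degrees C. Viability by CellTiter-Glo luminescence, normalised to DMSO and no-cell wells; concentration-response curves classed.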
HT1080NT lethal – qHTS for induction of synthetic lethality in tumor cells producing 2HG: qHTS for the HT-1080-NT fibrosarcoma cell line. Potency, µM (titrated, usually from 46.1 µM), most hits filed as cytotoxic. HT-1080-NT fibrosarcoma viability, CellTiter-Glo ATP luminescence, 48 h. AID 686970, 2013. 1.6% of 360,000 active;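 also: NT is the 2HG producing partner of a matched IDH1 knockdown line; nearly all actives have a fitted effect of over 55% in size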
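Viability by CellTiter-Glo luminescence after 48 h compound exposure at 37C of HT-1080-NT cells (750/well, RPMI, 5% FBS). % activity scaled between DMSO wells and medium-only wells, then curve-fitted and categorized by curve class.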
TGFb inhibitor – qHTS for Inhibitors of TGF-b; 1.2% of 410,000 active; HepG2 CAGA-GFP TGF-b/SMAD3 reporter, GFP fluorescence, 18 h; TGF-beta stimulated, 500 pg/mL final; Potency, µM (top dose mostly 46.1 µM), actives largely listed as inhibitors; also: nearly all actives have a fitted effect of over 65% in size
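HEPG2 CAGA-GFP cells (1000/well, DMEM with 1% FBS) were pre-incubated 2 h at 37 degrees C, given compound by pin tool, then stimulated with TGF-beta at 500 pg/mL final for 18 h before per-cell GFP fluorescence imaging.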
Numbers stand for hits; n = inactive; u = inconclusive; x = no result shown; [ ] = another dose, or the depositor's remark. An excerpt weighted towards active compounds, which were near 17% of everything screened. Calls follow the shape of the dose curve; as a rule, active = well fitted curve in the direction sought with a large enough effect; inconclusive = small, poorly fitted or top-dose-only effect, or another doubt; inactive = no such curve, though single readings can be large; an effect the other way counts as inactive or inconclusive.

SMILES | DT40 TDP1 no CPT | HepG2 viability | TDP1 cell CPT | HT1080 IDH1KD tx | HT1080NT lethal | TGFb inhibitor
O=C(C[n+]1cc(Br)cc2ccccc21)c1ccc(Cl)cc1 | 18µM | n | u | u | n | u
CCOC(=O)Cc1csc2nc3sc(C)c(C)c3c(=O)n12 | n | n | n | n | n | u
CC1CC(NC(=O)c2c(O)nc3sccn3c2=O)CC(C)(C)C1 (stereo not drawn) | u | n | u | n | n | n
COc1ccc(-c2cc(-c3ccccc3)nc(N)n2)c(O)c1 | u | n | u | u | n | u
CCOc1ccccc1Nc1sc(C(=O)c2ccc(Cl)cc2)c(N)c1C#N | u | n | u | x | x | n
CCOc1ccc(N2C(=O)CNC2=S)cc1 | n | n | n | n | n | n
Cc1ccc(-c2cn(-c3ccc(OC(F)F)cc3)c3[n+]2CCCCC3)cc1 | 1µM | n | 0.65µM | n | u | n
Oc1ccc(N2CCN(c3ncnc4sc5c(c34)CCC5)CC2)cc1 | 13µM | n | 23µM | u | n | n
CCCn1c(SCC(=O)N2CCCC2)nc2c1c(=O)n(C)c(=O)n2C | n | n | n | n | n | n
CN(C)c1ccc(/C=C/c2nc3ccccc3c(=O)n2CCO)cc1 | 16µM | n | 18µM | u | n | n
COc1ccc(/C=N/NC(N)=S)cc1OC(=O)c1cccc2ccccc12 | 18.4µM | n | 14.6µM | u | n | n
CC(=O)Nc1ccc(SCCN2CC[C@@H](C)CCC2=O)cc1 | n | n | n | n | n | n
CCCCC(CC)CN=C(N)NC(N)=NCCCCCCN=C(N)NC(N)=NCC(CC)CCCC (stereo not drawn) | 9.2µM | 11.2µM | 13µM | 23.1µM | 7.31µM | u
COc1ccc(OC)c(NS(=O)(=O)c2ccc(NC(=O)C3COc4ccccc4O3)cc2)c1 (stereo not drawn) | 18.4µM | n | 14.6µM | u | u | u
COc1ccc(-c2nc3ccccc3s2)cc1NC(=O)c1ccccc1OC | 21µM | n | 5.2µM | x | x | n
COc1cc(C(=O)OCC(=O)N2CCCCCC2)c([N+](=O)[O-])cc1OC | n | n | u | n | n[9.24 µM] | n
CC1(C)C(=O)Nc2ccccc2N1C(=O)COC(=O)c1cccnc1Cl | n | n | n | n | n | n
CCOc1ccccc1C1NC(c2ccc3c(c2)OCO3)=CC(c2ccccc2O)N1 (stereo not drawn) | 14µM | n | 11µM | x | x | n
CCC(C)NCCOCCOc1ccc(Cl)c(C)c1C (stereo not drawn) | 13µM | n | 15µM | 21µM | u | n
O=C(CSc1nnnn1-c1ccc(Cl)cc1)NC(=O)Nc1ccc2c(c1)OCCO2 | n | n | n | n | n | n
Cc1cccc(NC(=O)Cn2cnc3sc(C)c(S(=O)(=O)N4CCC(C)CC4)c3c2=O)n1 | u | n | u | n | n | n
CCOc1ccc2nc3c(cc2c1)CN(CCCO)C(=NCCOC)S3 | 14.6µM | n | u | n | n | n
O=C(Nc1ccc(OC(F)F)c(Cl)c1)C(c1ccccc1)c1ccccc1 | 18µM | 20µM | u | 16µM | u | 22µM
COc1ccc(CCn2c(=N)c(S(=O)(=O)c3ccc(C)cc3)cc3c(=O)n4ccccc4nc32)cc1 | n | n | n | n | n | n
Cc1ccc(-n2ncc3c(NC(C)c4ccccc4)ncnc32)cc1 (stereo not drawn) | u | n | u | x | x | n
O=C(N/N=C/c1cccc2ccccc12)c1cccc(F)c1 | n | n | n | n | n | n
O=C(NCCc1ccccc1)C1CCN(S(=O)(=O)c2cccs2)CC1 | n | n | n | n | n | u
Cn1c(-c2ccc3c(c2)OCO3)cnc1NC(=O)CCC(=O)NCCc1ccccc1 | n | n | n | n | n | n
